Screening results: PubChem BioAssay, University of Kansas High Throughput Screening Laboratory
This is a sample that favours compounds with a hit; in the whole collection about 3.5% have one here.
Pf apPOL inh – Pf-apPOL inhibitors, biochemical, fluorescence. Recombinant Pf-apPOL, molecular beacon fluorescence, 1.5 h. hit rate 0.25% among 210,000. inhibition, % at 10 µM
mHTT CaM bind – mutant huntingtin-calmodulin interaction inhibitors – biochemical, AlphaScreen, primary screen. P42858. AlphaScreen His-mHTT/GST-CaM binding, luminescence. inhibition, % at 15 µM. hit rate 3.6% among 190,000
Of the large screens only hits and unclear results are named; the others gave an inactive call. No stated cut-off is given here; in the data, active means inhibition above about 50%; inactive means the rest.

Cc1ccccc1-c1ccc(CN2C(C)C(=O)N(Cc3cn(Cc4ccco4)nn3)CCS2(=O)=O)cc1 (stereo not given)	mHTT CaM bind 92
O=C(Cn1cnc2ccccc2c1=O)NCCOc1ccc(-c2ccccn2)nn1	mHTT CaM bind 100
Cc1cc(C)n(-c2ccc(=O)n(CC(=O)Nc3nnc(C)s3)n2)n1	none
CC(C)CC1=NN2C(=N)/C(=C/c3cccs3)C(=O)N=C2S1	none
CCC(=O)Nc1ccc(Br)c(C)c1C	none
Cc1cccc(C2CC(c3ccc(Cl)cc3)Nc3nc(N)nn32)c1 (stereo not given)	mHTT CaM bind 56.4
COCCN1CCC(N2CCCN(S(=O)(=O)c3ccc(OC)c(Cl)c3)CC2)C1=O (stereo not given)	none
Cc1cc(Cl)ccc1S(=O)(=O)N1CCc2c(c(-c3nc(C4CC4)no3)nn2C)C1	none
O=C(Cn1cnc2ccccc2c1=O)NCCO	none
O=C(COc1ccc(Cl)cc1Cl)Nc1nnc(Cc2ccc3c(c2)OCO3)o1	mHTT CaM bind 92
COc1cccc(C2=NC(C(C)C)NC(c3cc(Br)ccc3O)C2)c1 (stereo not given)	mHTT CaM bind 81.0
Cc1ccc(S(=O)(=O)N2CCc3c(c(-c4nc(-c5ccccc5)no4)nn3C)C2)cc1C	none
COc1cc(CCCO)cc(-c2cc(CCCO)cc(OC)c2O)c1O	none
O=C(NCc1ccccc1F)C1Cc2ccccc2N2CCN(c3cnccn3)CC12 (stereo not given)	mHTT CaM bind 84.0
Cc1ccc(-c2cc(C(=O)Nc3ccncc3)c3ccccc3n2)o1	mHTT CaM bind 74
COc1ccc(S(=O)(=O)n2nnc3ccccc32)c(C)c1	none
CCCn1cc2c3c(cccc31)CN(C(=O)Nc1ccc3c(c1)OCCO3)CC2	none
CCCC(CCC)C(=O)N1CCc2c(c(C(=O)NCc3ccc(F)cc3)nn2C)C1	mHTT CaM bind 77
O=c1[nH]c2ccccc2n1CCCSc1cccs1	none
CCOC(=O)N1CCC2(CC1)N=C(c1ccc3c(c1)OCO3)CC(c1ccccc1O)N2 (stereo not given)	none
COc1cc(/C=C2/NC(=O)N(Cc3ccc(Br)cc3)C2=O)cc(OC)c1O	mHTT CaM bind 55.0
COc1cccc(NC(=O)CSc2nc3n[nH]c(C)c3c(=N)n2-c2ccc(C)cc2)c1	mHTT CaM bind 57
Cc1[nH]nc2nc(SCC(=O)NCC3CCCO3)n(-c3ccc(Br)cc3)c(=N)c12 (stereo not given)	mHTT CaM bind 52
CSc1ccccc1NC(=O)c1ccc(-n2ccnc2)nn1	none
Cc1cc(C)cc(S(=O)(=O)N2CCCC(C)(C(=O)NCc3ccccc3)C2)c1 (stereo not given)	none
Nc1ccc(S(=O)(=O)c2ccc(N)c(N)c2)cc1N	none
CCCn1cnnc1C1CCCCN1Cc1cn[nH]c1-c1cccs1 (stereo not given)	none
CC(CNS(C)(=O)=O)OC12CC3CC(CC(C3)C1)C2 (stereo not given)	none (no result: Pf apPOL inh)
CCS(=O)(=O)N1CCN(c2ccc([N+](=O)[O-])c(N3CCc4ccccc4C3)c2)CC1	none
Cc1c(C#N)sc2nc(-c3ccccc3)nc(N=CN(C)C)c12	none
COc1cccc(C2C3=C(Nc4ncnn42)c2ccccc2OC3c2ccc(OC)c(OC)c2)c1 (stereo not given)	none
Cc1cc(C)c2c(=O)n(C(=O)c3cccs3)sc2n1	Pf apPOL inh 100 (no result: mHTT CaM bind)
Oc1ccc(Nc2nc(-c3cccnc3)cs2)cc1	mHTT CaM bind 58
COc1ccc(S(=O)(=O)Nc2ccccc2C)cc1OC	none
Cc1ccc(C(=O)Sc2nc(C)cc(C)n2)cc1	mHTT CaM bind 71.0
O=C(NC(Nc1ccc(Cl)cc1)C(Cl)(Cl)Cl)c1ccco1 (stereo not given)	none
O=C(NC1CCCC1)N1CCCC1c1ccc(F)cc1 (stereo not given)	none
COc1ccc(C(=O)Nc2ccc(N3CCCC3)cc2)cc1OC	none
CCSc1ccsc1C1C(C#N)=C(N)N(c2cccc([N+](=O)[O-])c2)C2=C1C(=O)CCC2 (stereo not given)	none
COc1ccc(Cl)cc1NC(=O)CSc1nc(=O)n(CCCO)c2c1CCCC2	mHTT CaM bind 57
O=C(c1nnn(-c2ccccc2F)c1-c1ccccn1)N1CC=C(c2ccccc2)CC1	mHTT CaM bind 84
CC(=O)Nc1cc(C(=O)NCC(C)C)c2ccc(C)nc2c1	none
O=c1c2ccccc2ncn1C1CCN(S(=O)(=O)c2ccc(F)cc2)CC1	none
O=C(C[C@H]1C(=O)N(c2ccccc2)C[C@@H]1Cc1ccccc1)Nc1ccc(Br)cc1	none
Cc1ccc2c(c1)N(C(=O)Nc1ccc(F)cc1)CC(C)O2 (stereo not given)	none
O=C1C(=O)N(Cc2cccnc2)C(c2cccc([N+](=O)[O-])c2)C1=C(O)c1ccc(F)cc1 (stereo not given)	none
N#Cc1ccc(C(=O)N2CCCC(c3nnc(-c4ccccc4)o3)C2)cc1 (stereo not given)	none
CC(=O)c1cccc(NC(=O)c2noc3c2CCCC3)c1	none
CCC(=O)N1CCc2sc(C(=O)NCc3ccco3)cc2C1	none
Cc1ccc(/C=C2/SC(=Nc3ccc(F)cc3)NC2=O)o1	none
O=C1C=CC(=NS(=O)(=O)c2ccc(F)cc2)C=C1	mHTT CaM bind 50
Cc1ccc2nc(/C(C#N)=C/c3ccc(-c4cc([N+](=O)[O-])ccc4O)o3)[nH]c2c1	mHTT CaM bind 56
Cc1ccc(CNC(=O)c2c[nH]n3c(=O)c(Cc4ccc(Cl)cc4)c(C)nc23)cc1	mHTT CaM bind 96
CN(C)c1ccc(CCCNS(=O)(=O)Cc2cccc(Cl)c2)cc1	none
CCNC(=O)C1CC(c2ccc(F)c(C)c2)CN(C(C)=O)C1 (stereo not given)	none
CCCn1cc2c3c(cccc31)CN(C(=O)c1ccccc1OC)CC2	mHTT CaM bind 58.2
COc1ccc(CNC(=O)[C@@H]2CC=C[C@@H]3CCN(Cc4ccc(Cl)c(Cl)c4)C(=O)[C@@H]32)cc1	mHTT CaM bind 94.4
O=C1NC(=S)N/C1=C/c1ccc(-c2ccc3c(c2)COC3=O)o1	none (no result: Pf apPOL inh)
c1cncc(-c2noc(C3CCCCN3Cc3ccco3)n2)c1 (stereo not given)	none
CC(C)C[C@@H](COCc1ccc(F)cc1)N1CCN(C(=O)c2cccc(C(F)(F)F)c2)CCC1=O	mHTT CaM bind 60
O=c1[nH]c2ccccc2c(O)c1-c1nc(-c2ccccc2F)no1	none
COc1ccc2c(Cl)c(C(=O)N3CCOCC3)sc2c1	none
O=C(CNC(=O)C12CC3CC(CC(C3)C1)C2)N1CCOC(c2ccccc2)C1 (stereo not given)	none
O=C1OC(NS(=O)(=O)c2ccc(Cl)cc2)c2ccccc21 (stereo not given)	none
Nc1cccc(C(=O)Nc2ccccc2)c1	none
COc1cc(NC(=O)c2ccc(N3C(=O)CCC3=O)cc2)c(C(=O)O)cc1OC	none
O=C(Nc1cccc(N2C(=O)CCC2=O)c1)c1ccccc1	none
COc1ccc(/C=C2\Sc3ccccc3C2=O)cc1Br	none
Cc1ccc(Nc2c(C(=O)NCc3ccc(F)cc3)cnc3c2c(C)nn3C)cc1	mHTT CaM bind 94
CCN(CC)Cc1c(C)[nH]c2ccc(Cl)cc2c1=O	none
COc1ccc(-c2oc3c(c2C#CC(C)(C)O)C(OCCO)CC3)cc1 (stereo not given)	none
CN1C(=O)/C(=N\OC(=O)c2ccccc2Br)c2ccccc21	none
Cc1ccc(OCC(=O)Nc2ccc(N3CCCC3)cc2)cc1C	mHTT CaM bind 99
COC(=O)C1C2C=CC3(CN(c4cccc(C)c4)C(=O)C13)O2 (stereo not given)	mHTT CaM bind 65.6
CC(C)NC(=O)Nc1cccnc1N1CCOCC1	none
COc1ccc(CN2CCc3nc(N4CCN(c5ncccn5)CC4)ncc3C2)cc1	mHTT CaM bind 100.2
CCCNc1cc(N2CCC(CCC(=O)N3CCN(c4ccccc4)CC3)CC2)ncn1	none
